# PubChem BioAssay AID602242 (Southern Research Specialized Biocontainment Screening …, 2012)
# Results with a measured potency or affinity are listed apart. Calls of active or inactive are those of the source. How the calls were made is not given here.
# Experiment: cell-based, strain KU V3526, counter-screen (AID 602242)
row,Compound,outcome
1,O=C(Oc1ccc2ccccc2c1Br)N1CCCCCC1,inactive
2,O=c1c2cc([N+](=O)[O-])ccc2nc(CN2CCN(c3ccccc3)CC2)n1-c1ccccc1F,inactive
